This is a sample that favours compounds with a hit; in the whole collection about 5.9% have one here.
GLP1R ag: agonists of human GLP-1 receptor | P43220 | HEK293 GLP-1R CRE-luciferase, luminescence, 4-6 h; cells express a hypersensitive GLP-1R form | Potency, µM (top dose mostly 45.6 µM), inactives show at the top dose activation, usual class: activators | 0.007% of 380,000 active; further: % of control where 0% means no effect
Target sequence (P43220 whole entry, looked up): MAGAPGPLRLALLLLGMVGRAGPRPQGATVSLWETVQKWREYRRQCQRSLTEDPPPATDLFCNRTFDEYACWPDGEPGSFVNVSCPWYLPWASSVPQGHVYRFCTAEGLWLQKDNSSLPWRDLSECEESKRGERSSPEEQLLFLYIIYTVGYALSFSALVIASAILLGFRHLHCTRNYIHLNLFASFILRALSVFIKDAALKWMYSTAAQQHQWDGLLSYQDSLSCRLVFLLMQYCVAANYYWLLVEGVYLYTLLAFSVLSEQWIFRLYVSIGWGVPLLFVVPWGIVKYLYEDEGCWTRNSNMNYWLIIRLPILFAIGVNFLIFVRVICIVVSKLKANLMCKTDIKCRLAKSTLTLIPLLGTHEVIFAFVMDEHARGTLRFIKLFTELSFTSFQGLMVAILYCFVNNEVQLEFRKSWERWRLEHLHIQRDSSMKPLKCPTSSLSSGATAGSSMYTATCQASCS
HEK293 tox: cytotoxicity in counter-screen for GLP-1R inverse agonists; AID 624418; Potency, µM (series often up to 38.3 µM), without a hit: at the highest dose activity change, negative = inhibition, most hits filed as inhibitors; 0.13% of 410,000 active; HEK293 cAMP-luciferase reporter cells, luminescence, 24 h;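 further: loss of luciferase light is scored as toxicity; on the % scale 0 is the no-effect control and ±100 the full control effect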
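Cells in DMEM/10% Nu serum/1% pen-strep, 1536-well format. Pre-incubated 12 h, dosed with 23 nL compound, incubated a further 24 h. Luciferase detection, 12 min at room temp, luminescence.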
GLP1R inv ag: acts as inverse agonist at human GLP-1 receptor | 1.6% of 410,000 active | HEK293 GLP-1R CRE-luciferase, luminescence, 24 h; GLP-1R form is constitutively active | Potency, µM (series often up to 38.3 µM), for inactives: at the top dose activity change, negative = inhibition, most hits filed as inhibitors | P43220 | AID 624417; further: on the % scale 0 is the no-effect control and ±100 the full control effect; nearly all actives have a fitted effect of over 55% in size
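Using stably transfected HEK293 (constitutively active GLP-1R, cAMP-luciferase reporter), compounds were incubated 24 hr and luciferase measured by luminescence.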
Gal4-VP16 FLuc: Gal4-VP16 reporter inhibition counter-screen; 3.5% of 310,000 active; AID 2546; Drosophila S2 Gal4-VP16 UAS-luciferase, luminescence, 20 h; Potency, µM (doses to about 53.6 µM), for inactives: at the top dose activity, negative = inhibition, actives largely listed as inhibitors;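 further: Gal4-VP16 expression switched on by copper sulfate through the metallothionein promoter; on the % scale 0 is the no-effect control and ±100 the full control effect; nearly all actives have a fitted effect of over 50% in size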
RORgamma inh: blocks mouse ROR gamma transcriptional activity. AID 2551. Potency, µM (highest dose often 53.6 µM), inactives show at the top dose activity change, negative = inhibition, usual class: inhibitors. 5.4% of 310,000 active. Drosophila S2 Gal4-RORgamma UAS-luciferase reporter, 20 h. P51450; further: on the % scale 0 is the no-effect control and ±100 the full control effect; nearly all actives have a fitted effect of over 60% in size
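Read-out: Photinus luciferase luminescence; inhibitors lower reporter signal. Insect Schneider cells with Gal4-ROR gamma fusion under metallothionein promoter, UAS reporter; 700 uM final copper sulfate induction, 20 hr, ambient temperature.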
* hit, by the source's call; i = inactive; ? = inconclusive; . = not tested or not shown; [ ] = another dose, or the depositor's remark. The call rests on the fitted dose curve; in most records, active means well fitted curve in the direction sought with a large enough effect; inconclusive means small, poorly fitted or top-dose-only effect, or another doubt; inactive means no such curve, though single readings can be large; an effect the other way counts as inactive or inconclusive. Potency means the concentration at half of the fitted maximal effect.

SMILES | GLP1R ag | HEK293 tox | GLP1R inv ag | Gal4-VP16 FLuc | RORgamma inh
CC(CC(=O)N1CCN(c2cccc(Cl)c2)CC1)S(=O)(=O)c1ccc2c(c1)NC(=O)CO2 (configuration not stated) | -4.3% | -14.8% | ? | 14.1µM* | -41.4%
Oc1cccc2c(NC(=S)Nc3ccc(SC(F)F)cc3)cccc12 | 0.9% | -11.2% | ? | 7.94µM* | 6.31µM*
COc1cccc(Nc2ncc3nc(CCc4ccccc4)c(=O)n(Cc4cccs4)c3n2)c1 | . | . | . | -14.1% | 2.1%
CCOC(=O)c1oc2cccc(OCC(O)CNC(C)C)c2c1C (configuration not stated) | -3.6% | ? | -22.7% | 15.8µM* | -38.5%
COc1ccc(C(CNC(=O)c2cc3c(s2)CCC(C)C3)N2CCCC2)cc1 (configuration not stated) | 6.2% | ? | ? | . | .
CCCCCNCC(=O)Nc1cccc(C(=O)Nc2cccc(C(F)(F)F)c2)c1 | 11.9% | ? | 6.31µM* | -28.4% | ?
O=C(Cc1ccccc1[N+](=O)[O-])NCCCc1ccccc1 | 15.9% | -18.2% | ? | -3.5% | 0.224µM*
Cc1cc(C)c2c(c1)c(C)cc1nnc(SCc3ccccc3C#N)n12 | . | -1.3% | 2.2% | . | .
COc1ccc(NC(=O)C2=C(C)Nc3ncnn3C2c2sccc2C)cc1 (configuration not stated) | -0.9% | 1.4% | 7.6% | . | .
CCN(Cc1ccccc1)C(=O)Cn1c(=O)n(-c2ccc(F)c(Cl)c2)c(=O)c2sc3ccccc3c21 | -0.3% | -2.2% | 5.2% | . | .
COc1ccc(-c2nnc(-c3ccc(C)cc3)o2)cc1 | 14.4% | -14.4% | 23.3% | ? | ?
COc1ccc(C2N(c3ccc(Cl)cc3)N=C(C(C)=O)N(C)N2C(C)=O)cc1 (configuration not stated) | 8.8% | 15.5% | 10µM* | 25.4% | -24.1%
Fc1ccccc1NC(=S)NCCc1ccccc1 | 5.5% | -19.0% | ? | ? | 6.31µM*
Cc1ccc(-c2nc(-c3ccncc3)no2)cc1Cl | 6.5% | 3.5% | 43.6% | -2.0% | -24.8%
Cc1nnc(NC(=O)CSCc2cc(=O)c3cc(Cl)ccc3[nH]2)s1 | . | -1.5% | 14.3% | . | .
C[C@H](N)C(=O)N[C@@H](CO)C(=O)N[C@H](C(=O)N[C@H](C(=O)N[C@H](C(=O)N[C@@H](CC(N)=O)C(=O)N[C@@H](Cc1ccc(O)cc1)C(=O)N[C@H](C(=O)O)[C@@H](C)O)[C@@H](C)O)[C@@H](C)O)[C@@H](C)O | . | . | . | 2.7% | 1.6%
S=C(Nc1ccc(Br)cc1)NC1CCCCC1 | -4.9% | ? | ? | 17.8µM* | 7.94µM*
Cc1cc(C)cc(Cn2ncc(Cl)c(Cl)c2=O)c1 | -40.9% | -1.6% | ? | 11.2µM* | ?
CSCCC(NS(=O)(=O)c1ccc2c(c1)oc(=O)n2C)C(=O)N1CCN(c2cccc(Cl)c2)CC1 (configuration not stated) | . | 2.5% | 10.4% | . | .
Nc1c(Cl)ncnc1N/N=C/c1ccc2ccccc2n1 | 17.0% | ? | ? | 1µM* | 0.398µM*
CN(C)c1ccc(CNC(=O)CN2CCSc3ccc(S(=O)(=O)N(C)C)cc32)cc1 | 17.7% | -12.5% | -8.9% | . | .
Fc1ccc(CNC(=S)Nc2ccc(OC(F)F)cc2)cc1 | 11.3% | -8.6% | ? | ? | 11.2µM*
COc1ccc(-c2ccc(SC)nn2)cc1 | -4.2% | 2.4% | ? | ? | 10µM*
CCN1CCN(C(=O)c2ccc3c(=O)n(C4CCCC4)c(=S)[nH]c3c2)CC1 | -7.1% | 5.1% | 0.0% | 14.1µM* | 7.08µM*
COCCn1c(=S)[nH]c2cc(C(=O)N3CC(C)CC(C)C3)ccc2c1=O (configuration not stated) | -1.2% | 2.3% | -21.5% | ? | 11.2µM*
SMILES | GLP1R ag | HEK293 tox | GLP1R inv ag | Gal4-VP16 FLuc | RORgamma inh
CC(=O)N/N=C/c1cc(C(C)(C)C)cc(/C=N/NC(C)=O)c1O | 13.9% | i | ? | 14.1µM* | 2.82µM*
CCNC(=O)[C@H]1CCCN1C(=O)[C@H](CCCN=C(N)N)NC(=O)[C@H](CC(C)C)NC(=O)[C@H](CC(C)C)NC(=O)[C@@H](Cc1ccc(O)cc1)NC(=O)[C@H](CO)NC(=O)[C@@H](Cc1c[nH]c2ccccc12)NC(=O)[C@H](Cc1cnc[nH]1)NC(=O)[C@@H]1CCC(=O)N1 | -2.7% | . | . | . | .
Cn1nc(C(=O)NCc2cccc(Cl)c2)c2c1-c1ccccc1SC2 | . | 7.2% | ? | . | .
CCN(CC#CCC(O)(c1ccccc1)C1CCCC1)C(C)C (configuration not stated) | -7.3% | -29.8% | 11.2µM* | -4.7% | -0.7%
Cc1ccc2c(c1)C(c1ccccc1)N(C(=O)COc1ccc(Cl)cc1Cl)CC(=O)N2 (configuration not stated) | . | -10.6% | ? | . | .
FC(F)(F)c1ccc(CSc2nccn2-c2ccccc2)cc1 | 17.3% | 57.6% | ? | -8.9% | ?
N#C/C(=C\Nc1ccccc1O)c1nc2ccccc2o1 | -24.4% | 12.8% | ? | 3.55µM* | ?
Clc1cccc(CSc2nccn2-c2ccccc2)c1 | 22.9% | -3.9% | 0.0% | -3.9% | 5.01µM*
COc1cccc(Nc2nc3ccc(OC)cc3s2)c1 | 15.7% | -0.6% | ? | ? | 11.2µM*
CC1C/C(=N\NC(=S)NC(C)C)CC(C)(C)C1 (configuration not stated) | -6.2% | ? | 4.47µM* | 3.98µM* | 1.58µM*
CC(C)(C)c1n[nH]c(=S)n(/N=C/c2cccs2)c1=O | 18.0% | 0.9% | 15.6% | 15.8µM* | 10µM*
CCOP(=O)(OCC)C(NC(=O)Nc1ccccc1)c1ccccc1 (configuration not stated) | -3.5% | 16.8% | -22.1% | -6.3% | 11.2µM*
CCN1C(=O)[C@H]2[C@@H](c3ccc(-c4cccc(Cl)c4)cc3)N[C@@](C)(C(=O)OC)[C@H]2C1=O | 6.9% | 3.3% | 11.2µM* | . | .
O=C(/C=C/c1ccc(F)cc1)NC(=S)N1CCOCC1 | 5.0% | ? | -19.4% | 3.3% | 7.9%
CCc1cc(C(=O)c2ccc(Br)cc2)c(NC(=O)CN(CC)CC)s1 | 7.2% | 4.1% | ? | 11.2µM* | 6.31µM*
CCc1cccc2c(C(=O)CCl)c[nH]c12 | 5.9% | -25.1% | -6.0% | 14.1µM* | ?
Cc1coc2cc3oc(=O)c(CC(=O)NCCc4ccccc4)c(C)c3cc12 | . | 9.7% | 2.4% | . | .
COc1ccccc1-c1cc(-c2cc(Cl)ccc2O)n[nH]1 | -9.0% | -0.9% | 3.9% | -21.7% | -44.8%[10 µM]
Cc1ccc(NC(=O)CSc2nnc(Cc3csc(C)n3)o2)cc1 | 5.9% | 0.3% | 10.4% | . | .
CN(C)CC(CCC(CN(C)C)C(=O)c1ccccc1)C(=O)c1ccccc1 (configuration not stated) | -5.5% | ? | ? | 10µM* | 7.08µM*
O=C(Nc1ccc(Cl)c(S(=O)(=O)N2CCOCC2)c1)c1cc2ccccc2oc1=O | 0.4% | -0.2% | 13.1% | . | .
CCOc1ccc(CCNC(=O)c2cc3cccc4c3n2CCS4)cc1 | . | 0.5% | ? | . | .
CCOC(=O)c1ccc(Nc2nc3nonc3nc2Nc2cccc(C)c2C)cc1 | . | ? | 2.82µM* | . | .
